In PubChem BioAssay (NCATS):
A number with no mark means an inactive call. Records with an inconclusive call do not appear. The source made the active and inactive calls. Unless noted, calls follow the shape of the dose curve; as a rule, active = well fitted curve in the direction sought with a large enough effect; inconclusive = small, poorly fitted or top-dose-only effect, or another doubt; inactive = no such curve, though single readings can be large; an effect the other way counts as inactive or inconclusive.

Experiments:
[1] = target: Lysosomal acid glucosylceramidase (Homo sapiens) (UniProt P04062); assay: Glucocerebrosidase-p2 (AID 348; in the data active = potency below about 10 µM; also: potency is read from the fitted curve at half-maximal effect); settings: purified GBA, blue fluorogenic substrate, 40 min
Summary of the method: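 Normal human glucocerebrosidase (0.2 nM) with blue fluorogenic substrate (80 uM final) in citrate/phosphate pH 5.9 with 10mM sodium taurocholate, 0.01% tween-20; 40 min RT, NaOH/glycine stop; fluorescence Ex 365/Em 440; AC50 from a titration from 0.6 nM upwards.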

[2] = AP1 Signaling Pathway (AID 357; active = well fitted curve in either direction with a large enough effect, not every such curve was filed as active; also: % is scaled to controls: 0 for no effect and ±100 for the full control effect); settings: ME-180 AP-1-bla reporter, EGF-induced, beta-lactamase ratio, 5 h; at 7.69 µM (top of the series) unless noted
Summary of the method: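 ME-180 cells with beta-lactamase reporter under AP-1 response element, stimulated with EC50 EGF; compounds tested in titration series, 5 h at 37 °C. CCF4 substrate added 2.5 h at room temperature; 460/530 nm emission ratio gave %activity and AC50.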

[3] = target: Cytochrome P450 1A2 (Homo sapiens) (UniProt P05177); assay: p450-cyp1a2 (AID 410; calls by dose curve; also: potency is read from the fitted curve at half-maximal effect)
Summary of the method: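 Read-out is luminescence from luciferin produced by CYP1A2 demethylation of Luciferin-ME (100uM, at Km). Detection reagent stopped the 60 min NADPH-dependent reaction; signals were normalized to 57 uM furafylline.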

[4] = target: Glucocorticoid receptor (Homo sapiens) (UniProt P04150); assay: GR-GFP Redistribution (AID 450;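 active = compounds whose dose series gives a full or clear partial fitted curve of increased nuclear translocation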; also: potency is read from the fitted curve at half-maximal effect); settings: U2OS GR-GFP nuclear translocation, laser cytometry, 2 h
[5] = target: Glucocorticoid receptor (Homo sapiens) (UniProt P04150); assay: GR-EFC Redistribution (AID 451; calls by dose curve; also: potency is read from the fitted curve at half-maximal effect); settings: CHO-K1 GR-EFC translocation, beta-gal luminescence, 2 h
Summary of the method: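 CHO-K1 cells stably expressing nuclear-localized β-gal enzyme acceptor and GR fused C-terminally to the enzyme donor fragment; ligand-driven nuclear translocation restores β-gal by complementation. Compounds titrated up to 46 uM final, 2 h at 37 °C; luminescence read.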

[6] = target: Mitogen-activated protein kinase 10 (Mus musculus) (UniProt Q61831); assay: JNK3 AlphaScreen Assay (AID 530; active = well fitted curve in either direction with a large enough effect, not every such curve was filed as active;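 also: kinase came from lysate of stimulated human HepG2 cells; signal reports phosphorylation of biotinylated GST-cJun 1-79 at Ser73 with 10 µM ATP; % is scaled to controls: 0 for no effect and ±100 for the full control effect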)
Summary of the method: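 Biotinylated GST-cJun(1-79) served as substrate for JNK3 in HepG2 lysates stimulated with IL-1beta and TNF-alpha. ATP was 10 uM final, pH 7.6. Ser73 phosphorylation was quantified by AlphaScreen (680 nm excitation).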

[7] = target: 3',5'-cyclic-AMP phosphodiesterase 4B (Homo sapiens) (UniProt Q07343); assay: qHTS Assay for Inhibitors of PDE-IV (AID 607; active = well fitted activation curve with a large enough effect in the main read-out, with a control signal flat, not every such curve was filed as active; also: % of control where 0% means no effect)
Summary of the method: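 Live HEK293 cells with a modified cyclic nucleotide-gated (CNG) channel report intracellular cAMP via membrane-potential dye fluorescence (ex 535/em 590 nm). Endogenous PDE-IV was targeted. Compounds were tested at up to 22.9 uM final; RO 20-1724 100 uM served as control.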

[8] = target: Cytochrome P450 3A4 (Homo sapiens) (UniProt P08684); assay: qHTS Assay for Activators of Cytochrome P450 3A4 (AID 885); also: nearly all actives have a fitted effect of over 65% in size
Summary of the method: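 Using 20nM recombinant human CYP3A4 in potassium phosphate (200mM), substrate Luciferin-PPXE at 25uM, luminescent luciferin detection followed a 60-min RT NADPH reaction; data scaled to 57 uM ketoconazole.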

[9] = target: Dual specificity protein kinase CLK4 (Homo sapiens) (UniProt Q9HAZ1); assay: qHTS Assay for Inhibitors of CDC-like Kinase 4 (Kinase-Glo Assay) (AID 1770); also: nearly all actives have a fitted effect of over 65% in size; also: potency is read from the fitted curve at half-maximal effect
Summary of the method: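 25 nM Clk4 with 100 uM RS repeat peptide and 1 uM ATP (final) in Tris pH7.5, 10 mM MgCl2, 4.5 h at room temperature. Remaining ATP measured by Kinase-Glo luciferase luminescence.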

[10] = target: Dual specificity protein kinase CLK4 (Homo sapiens) (UniProt Q9HAZ1); assay: qHTS Assay for Inhibitors of CDC-like Kinase 4 (ADP-Glo Assay) (AID 1771); also: nearly all actives have a fitted effect of over 70% in size; also: potency is read from the fitted curve at half-maximal effect
Summary of the method: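 In this ADP-Glo format, 1 uM ATP and 100 uM RS peptide served as substrates for 25 nM Clk4 in Mg2+/EGTA/DTT/Triton buffer; reactions ran 1 hr at room temperature before luminescent ADP quantification.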

[11] = target: Ubiquitin carboxyl-terminal hydrolase 1 (Homo sapiens) (UniProt O94782); assay: Inhibitors of USP1/UAF1: Pilot qHTS (AID 504865);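 also: rhodamine fluorescence freed from ubiquitin-rhodamine substrate followed over time; top concentration of the series differs between compounds; % is scaled to controls: 0 for no effect and ±100 for the full control effect; nearly all actives have a fitted effect of over 35% in size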
Summary of the method: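 USP1/UAF1 complex at 1 nM preincubated 15 min at room temperature with compound, then Ub-Rho substrate added at 150 nM final. Fluorescence (480/540 nm) read kinetically in 50 mM HEPES pH 7.8, 0.5 mM EDTA, 1 mM TCEP, 0.1 mg/ml BSA, 0.01% Tween-20.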

[12] = Primary qHTS for small molecule stabilizers of the endoplasmic reticulum resident proteome: Secreted ER Calcium Modulated Protein (SERCaMP) assay (AID 1508630); also: % is scaled to controls: 0 for no effect and ±100 for the full control effect
Summary of the method: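 The SH-SY5Y reporter protocol was run at 3 concentrations up to 38.3 uM (primary) or 11 concentrations (follow-up): 16 h compound, 100 nM thapsigargin for 4 h, then extracellular luciferase luminescence.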

[13] = NFAT Signaling Pathway (AID 444; active = well fitted curve in either direction with a large enough effect, not every such curve was filed as active;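 also: carbachol stimulus at about its EC50 of 1 µM final; % is scaled to controls: 0 for no effect and ±100 for the full control effect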); settings: Jurkat NFAT-bla M1, carbachol, beta-lactamase ratio, 5 h; at 7.69 µM (top of the series) unless noted
Summary of the method: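 Jurkat cells carrying an NFAT-driven β-lactamase reporter and co-transfected muscarinic M1 receptor were treated with compound plus carbachol (1 uM final, an EC50 level) for 5 h at 37 °C. CCF4 loading followed for 1 h at RT; 460/530 nm ratio gave %activity.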

[14] = Stat Signaling Pathway (AID 446; active = well fitted curve in either direction with a large enough effect, not every such curve was filed as active); settings: ME-180 SIE beta-lactamase reporter, IL-6 stimulated, 5 h; at 7.69 µM (top of the series) unless noted
Summary of the method: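 Overnight-plated ME-180 cells bearing a STAT Inducible Element beta-lactamase reporter; 5 h co-exposure to compound and 40 pM IL-6; values normalized to 300 pM IL-6 and 125 nM JAK inhibitor controls.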

[15] = qHTS Assay for Identification of Small Molecule Agonists for Hypoxia Response Element Signaling Pathway (AID 914; active = well fitted activation curve with a large enough effect in the signal ratio, with a control signal flat, not every such curve was filed as active; the % refers to the signal ratio; also: % of control where 0% means no effect); settings: ME-180 HRE-bla reporter, beta-lactamase ratio, CoCl2, 17 h; activation: stronger effect = higher value
Summary of the method: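 ME-180 cells carrying an HRE-driven beta-lactamase reporter were treated with compounds in a titration series plus an EC50 level of CoCl2 for 17 h at 37 degrees Celsius; CCF4 readout as the 460nm/530nm ratio gave AC50 values.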

[16] = target: Cytochrome P450 3A4 (Homo sapiens) (UniProt P08684); assay: qHTS Assay for Inhibitors and Substrates of Cytochrome P450 3A4 (AID 884); also: potency is read from the fitted curve at half-maximal effect; nearly all actives have a fitted effect of over 50% in size
Summary of the method: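 Luminescent readout of luciferin produced by CYP3A4 (20 nM) dealkylation of Luciferin-PPXE, 25 uM (its KM). NADPH-driven reaction ran 60 min at RT after 10 min compound preincubation; data scaled to 57 uM ketoconazole as 100% inhibition.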

[17] = target: Cytochrome P450 2D6 (Homo sapiens) (UniProt P10635); assay: qHTS Assay for Inhibitors and Substrates of Cytochrome P450 2D6 (AID 891); also: potency is read from the fitted curve at half-maximal effect; nearly all actives have a fitted effect of over 60% in size
Summary of the method: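 Luminescent read-out of luciferin formed by 5 nM human CYP2D6 demethylating 30 uM Luciferin-ME EGE (Km level) over 60 min at room temperature after NADPH regeneration addition. Data normalized to full inhibition by 1.43 uM quinidine.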

[18] = target: Cytochrome P450 2C9 (Homo sapiens) (UniProt P11712); assay: qHTS Assay for Inhibitors and Substrates of Cytochrome P450 2C9 (AID 883); also: % is scaled to controls: 0 for no effect and ±100 for the full control effect; nearly all actives have a fitted effect of over 60% in size
Summary of the method: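 Human CYP2C9 (10nM) hydroxylated Luciferin-H (100uM, at its KM) to luciferin in 25mM KPO4. Compound was preincubated 10 min at 37C, then NADPH regeneration started a 60 min reaction at 37C. Luminescence was read after detection reagent, normalized to 57uM sulphaphenazole.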

Sequence of 3',5'-cyclic-AMP phosphodiesterase 4B (Homo sapiens) (Q07343 whole entry, looked up): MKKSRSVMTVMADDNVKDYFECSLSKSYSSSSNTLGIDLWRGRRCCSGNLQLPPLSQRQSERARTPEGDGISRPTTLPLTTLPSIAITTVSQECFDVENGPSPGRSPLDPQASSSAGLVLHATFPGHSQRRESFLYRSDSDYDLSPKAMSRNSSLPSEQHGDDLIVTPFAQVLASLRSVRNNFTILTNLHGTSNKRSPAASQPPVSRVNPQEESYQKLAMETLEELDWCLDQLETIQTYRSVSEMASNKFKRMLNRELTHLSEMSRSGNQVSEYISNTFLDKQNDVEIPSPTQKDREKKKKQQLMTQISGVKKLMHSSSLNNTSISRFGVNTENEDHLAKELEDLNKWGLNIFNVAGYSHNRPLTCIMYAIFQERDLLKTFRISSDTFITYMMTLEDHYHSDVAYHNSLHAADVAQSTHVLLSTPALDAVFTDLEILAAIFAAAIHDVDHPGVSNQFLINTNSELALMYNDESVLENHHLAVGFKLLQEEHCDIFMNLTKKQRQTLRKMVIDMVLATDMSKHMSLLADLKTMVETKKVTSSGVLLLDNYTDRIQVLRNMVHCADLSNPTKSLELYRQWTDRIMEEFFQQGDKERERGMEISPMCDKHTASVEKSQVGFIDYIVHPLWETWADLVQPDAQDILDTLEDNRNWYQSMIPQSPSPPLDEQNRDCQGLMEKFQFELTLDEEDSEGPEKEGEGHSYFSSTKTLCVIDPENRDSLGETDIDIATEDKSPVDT
Sequence of Glucocorticoid receptor (Homo sapiens) (P04150 whole entry, looked up, the tested form may be a part): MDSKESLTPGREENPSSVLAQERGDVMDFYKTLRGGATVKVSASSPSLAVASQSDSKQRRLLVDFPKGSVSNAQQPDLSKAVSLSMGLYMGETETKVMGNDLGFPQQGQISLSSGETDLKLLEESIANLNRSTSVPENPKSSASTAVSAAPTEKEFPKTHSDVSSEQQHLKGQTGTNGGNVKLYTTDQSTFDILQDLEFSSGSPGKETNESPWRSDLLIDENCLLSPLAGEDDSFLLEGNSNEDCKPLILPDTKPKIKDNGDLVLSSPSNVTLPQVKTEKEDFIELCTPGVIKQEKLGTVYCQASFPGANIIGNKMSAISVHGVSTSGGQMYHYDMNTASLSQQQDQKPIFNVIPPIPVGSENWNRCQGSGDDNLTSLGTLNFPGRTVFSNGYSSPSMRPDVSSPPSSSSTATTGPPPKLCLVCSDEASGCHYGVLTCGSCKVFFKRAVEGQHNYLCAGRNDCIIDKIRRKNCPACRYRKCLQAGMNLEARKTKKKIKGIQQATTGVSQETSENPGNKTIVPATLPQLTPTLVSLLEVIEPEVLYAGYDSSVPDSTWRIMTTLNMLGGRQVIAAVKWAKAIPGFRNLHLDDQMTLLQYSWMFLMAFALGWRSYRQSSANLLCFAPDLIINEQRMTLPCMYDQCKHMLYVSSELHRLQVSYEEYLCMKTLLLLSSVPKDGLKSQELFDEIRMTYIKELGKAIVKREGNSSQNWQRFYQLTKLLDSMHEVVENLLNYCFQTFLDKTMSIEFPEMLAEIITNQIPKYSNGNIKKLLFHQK
Sequence of Lysosomal acid glucosylceramidase (Homo sapiens) (P04062 whole entry, looked up): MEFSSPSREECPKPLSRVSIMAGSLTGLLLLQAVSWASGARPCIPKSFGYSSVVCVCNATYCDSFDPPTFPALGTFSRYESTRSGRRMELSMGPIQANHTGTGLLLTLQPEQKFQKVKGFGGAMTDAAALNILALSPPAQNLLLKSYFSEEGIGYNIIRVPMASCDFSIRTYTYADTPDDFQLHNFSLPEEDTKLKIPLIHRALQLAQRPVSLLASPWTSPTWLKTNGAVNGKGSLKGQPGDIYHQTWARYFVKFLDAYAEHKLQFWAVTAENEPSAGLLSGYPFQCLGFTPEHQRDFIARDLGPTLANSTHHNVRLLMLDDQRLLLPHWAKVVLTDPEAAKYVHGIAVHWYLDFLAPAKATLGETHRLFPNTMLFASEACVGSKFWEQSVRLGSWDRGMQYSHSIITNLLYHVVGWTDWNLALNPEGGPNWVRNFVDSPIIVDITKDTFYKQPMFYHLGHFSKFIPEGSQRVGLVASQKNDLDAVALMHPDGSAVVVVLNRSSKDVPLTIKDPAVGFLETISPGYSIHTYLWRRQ
Sequence of Cytochrome P450 3A4 (Homo sapiens) (P08684 whole entry, looked up): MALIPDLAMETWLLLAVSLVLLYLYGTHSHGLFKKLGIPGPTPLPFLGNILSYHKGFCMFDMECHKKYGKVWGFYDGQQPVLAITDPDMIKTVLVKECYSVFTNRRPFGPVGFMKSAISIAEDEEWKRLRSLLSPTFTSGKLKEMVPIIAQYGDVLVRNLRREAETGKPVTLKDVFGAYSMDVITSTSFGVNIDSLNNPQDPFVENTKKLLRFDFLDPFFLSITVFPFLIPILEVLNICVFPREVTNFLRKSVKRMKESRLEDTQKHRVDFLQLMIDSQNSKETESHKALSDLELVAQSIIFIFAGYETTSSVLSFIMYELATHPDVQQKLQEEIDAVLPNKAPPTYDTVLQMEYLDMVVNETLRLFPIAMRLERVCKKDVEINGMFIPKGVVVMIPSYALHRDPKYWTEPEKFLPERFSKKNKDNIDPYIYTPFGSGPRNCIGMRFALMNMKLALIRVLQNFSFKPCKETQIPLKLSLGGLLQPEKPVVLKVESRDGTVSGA
Sequence of Dual specificity protein kinase CLK4 (Homo sapiens) (Q9HAZ1 whole entry, looked up): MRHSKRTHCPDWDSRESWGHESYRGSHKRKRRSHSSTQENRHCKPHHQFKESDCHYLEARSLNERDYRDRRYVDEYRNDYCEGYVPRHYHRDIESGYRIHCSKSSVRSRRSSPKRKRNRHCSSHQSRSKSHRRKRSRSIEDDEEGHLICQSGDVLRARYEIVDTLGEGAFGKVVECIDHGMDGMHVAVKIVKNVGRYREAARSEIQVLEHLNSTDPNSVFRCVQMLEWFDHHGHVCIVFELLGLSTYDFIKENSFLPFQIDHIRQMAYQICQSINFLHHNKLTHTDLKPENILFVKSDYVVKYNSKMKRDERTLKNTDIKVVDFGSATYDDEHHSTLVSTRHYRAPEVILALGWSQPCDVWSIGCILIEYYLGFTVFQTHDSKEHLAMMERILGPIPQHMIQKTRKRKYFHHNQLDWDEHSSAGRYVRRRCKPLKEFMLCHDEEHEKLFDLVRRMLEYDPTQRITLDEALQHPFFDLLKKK
Sequence of Cytochrome P450 1A2 (Homo sapiens) (P05177 whole entry, looked up): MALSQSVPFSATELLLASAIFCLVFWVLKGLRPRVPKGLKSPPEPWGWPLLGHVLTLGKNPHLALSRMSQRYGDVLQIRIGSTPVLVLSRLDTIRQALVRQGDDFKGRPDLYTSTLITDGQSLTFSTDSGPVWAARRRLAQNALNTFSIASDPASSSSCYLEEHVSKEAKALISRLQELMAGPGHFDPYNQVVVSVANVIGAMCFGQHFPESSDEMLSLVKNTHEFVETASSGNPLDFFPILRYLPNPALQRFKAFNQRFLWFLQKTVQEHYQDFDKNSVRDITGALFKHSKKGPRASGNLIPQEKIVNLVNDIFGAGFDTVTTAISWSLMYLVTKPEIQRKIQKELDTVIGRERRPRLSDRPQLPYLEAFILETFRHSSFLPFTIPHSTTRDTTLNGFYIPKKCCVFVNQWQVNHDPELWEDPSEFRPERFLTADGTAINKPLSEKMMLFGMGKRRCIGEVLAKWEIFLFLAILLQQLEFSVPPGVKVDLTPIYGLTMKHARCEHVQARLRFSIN
Sequence of Ubiquitin carboxyl-terminal hydrolase 1 (Homo sapiens) (O94782 whole entry, looked up): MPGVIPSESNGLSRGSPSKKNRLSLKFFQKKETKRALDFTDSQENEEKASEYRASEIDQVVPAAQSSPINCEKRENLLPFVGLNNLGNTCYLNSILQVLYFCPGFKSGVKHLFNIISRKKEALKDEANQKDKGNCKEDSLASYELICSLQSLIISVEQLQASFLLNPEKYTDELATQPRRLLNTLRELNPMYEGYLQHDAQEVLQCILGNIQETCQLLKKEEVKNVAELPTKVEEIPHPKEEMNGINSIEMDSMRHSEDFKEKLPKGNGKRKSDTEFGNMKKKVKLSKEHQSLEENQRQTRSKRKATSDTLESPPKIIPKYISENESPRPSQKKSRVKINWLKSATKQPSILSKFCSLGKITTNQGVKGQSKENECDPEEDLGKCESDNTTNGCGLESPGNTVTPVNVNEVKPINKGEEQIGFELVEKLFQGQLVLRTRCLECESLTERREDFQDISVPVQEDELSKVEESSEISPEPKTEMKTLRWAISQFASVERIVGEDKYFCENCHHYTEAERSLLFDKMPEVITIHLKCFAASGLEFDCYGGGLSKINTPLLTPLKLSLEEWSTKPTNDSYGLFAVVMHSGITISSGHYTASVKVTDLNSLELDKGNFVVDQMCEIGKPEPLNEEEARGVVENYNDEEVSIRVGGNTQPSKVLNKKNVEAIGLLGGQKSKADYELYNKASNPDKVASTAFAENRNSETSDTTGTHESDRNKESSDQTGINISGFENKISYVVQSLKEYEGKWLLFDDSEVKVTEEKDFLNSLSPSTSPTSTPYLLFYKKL
Sequence of Cytochrome P450 2C9 (Homo sapiens) (P11712 whole entry, looked up): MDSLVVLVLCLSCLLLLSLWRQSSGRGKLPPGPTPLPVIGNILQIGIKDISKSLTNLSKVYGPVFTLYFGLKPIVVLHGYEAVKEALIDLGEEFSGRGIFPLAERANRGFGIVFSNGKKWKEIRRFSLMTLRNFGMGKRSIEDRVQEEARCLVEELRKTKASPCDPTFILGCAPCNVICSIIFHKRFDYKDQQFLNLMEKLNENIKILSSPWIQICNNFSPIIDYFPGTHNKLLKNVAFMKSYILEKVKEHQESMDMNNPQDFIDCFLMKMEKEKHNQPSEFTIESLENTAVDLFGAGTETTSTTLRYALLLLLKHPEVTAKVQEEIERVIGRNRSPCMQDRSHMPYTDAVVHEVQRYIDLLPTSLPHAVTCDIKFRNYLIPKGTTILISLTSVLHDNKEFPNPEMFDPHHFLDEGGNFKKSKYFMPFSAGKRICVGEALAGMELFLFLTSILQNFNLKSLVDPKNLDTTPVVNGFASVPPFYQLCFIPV

CCNc1ncc2nc(-c3cccs3)c(=O)n(Cc3cccc(OC)c3)c2n1
Potency [1]: > 11.4 µM
activity change, negative = inhibition [2]: 19.3%
Potency [3]: 0.126 µM (active)
Potency [4]: > 9.22 µM
Potency [5]: > 46 µM
Potency [6]: inactive
Potency [7]: inactive
Potency [8]: inactive
Potency [9]: inactive
Potency [10]: inactive
Potency [11]: inactive
outcome [12]: inactive

COc1ccc(Oc2ncc3nc(-c4cccc(C#N)c4)c(=O)n(C)c3n2)cc1
Potency [1]: > 11.4 µM
activity change, negative = inhibition [2]: -0.821%
activity change, negative = inhibition [13]: -9.84%
activity, negative = inhibition [14]: -2.78%
Potency [4]: > 9.22 µM
Potency [5]: > 46 µM
Potency [6]: inactive
Potency [7]: inactive
Potency [9]: inactive
Potency [10]: inactive
Potency [11]: inactive
outcome [12]: inactive

FC(F)(F)c1ccccc1-c1nc(-n2ccnc2)c2ccccc2n1
Potency [1]: > 11.4 µM
activity change, negative = inhibition [2]: 9.46%
activity change, negative = inhibition [13]: 3.74%
activity, negative = inhibition [14]: -3.35%
Potency [4]: > 46 µM
Potency [5]: > 46 µM
Potency [6]: inactive
Potency [7]: inactive
activation [15]: 2.67%
Potency [9]: 15.8 µM (active)
Potency [10]: 17.8 µM (active)
Potency [11]: inactive
outcome [12]: inactive

CS(=O)(=O)Nc1cccc(-c2nc(NCc3ccccc3)c3ccccc3n2)c1
Potency [1]: > 11.4 µM
activity change, negative = inhibition [2]: -10.8%
Potency [3]: 2.51 µM (active)
activity change, negative = inhibition [13]: 7.92%
activity, negative = inhibition [14]: -10.7%
Potency [4]: > 46 µM
Potency [6]: inactive
Potency [16]: 3.16 µM (active)
Potency [8]: inactive
Potency [9]: 31.6 µM (active)
Potency [10]: 28.2 µM (active)
Potency [11]: inactive
outcome [12]: inactive

Cc1noc(C)c1-c1nccc(N(C)C)n1
Potency [1]: > 11.4 µM
activity change, negative = inhibition [2]: 2.07%
Potency [3]: 0.631 µM (active)
activity change, negative = inhibition [13]: -4.83%
activity, negative = inhibition [14]: 15.8%
Potency [4]: > 46 µM
Potency [5]: > 46 µM
Potency [6]: inactive
Potency [7]: inactive
Potency [8]: inactive
Potency [9]: inactive
Potency [10]: inactive
Potency [11]: inactive
outcome [12]: inactive

CN(Cc1ccco1)c1nc(-c2ccoc2)nc2ccccc12
Potency [1]: > 11.4 µM
activity change, negative = inhibition [2]: -25.1%
Potency [3]: 0.398 µM (active)
activity change, negative = inhibition [13]: -18.3%
activity, negative = inhibition [14]: -4.21%
Potency [4]: > 46 µM
Potency [5]: > 46 µM
Potency [6]: inactive
Potency [8]: inactive
Potency [9]: inactive
Potency [10]: inactive
Potency [11]: inactive
outcome [12]: inactive

FC(F)(F)c1ccccc1-c1nc(NC2CC2)c2ccccc2n1
Potency [1]: 6.53 µM (active)
activity change, negative = inhibition [2]: 3.67%
Potency [3]: 0.398 µM (active)
activity change, negative = inhibition [13]: 8.57%
activity, negative = inhibition [14]: 8.2%
Potency [4]: > 46 µM
Potency [5]: > 46 µM
Potency [6]: inactive
Potency [16]: 3.16 µM (active)
Potency [8]: inactive
Potency [9]: 14.1 µM (active)
Potency [10]: 14.1 µM (active)
Potency [11]: inactive
outcome [12]: inactive

Cc1cccc(CNc2cc(-c3ccccc3Cl)ncn2)c1
Potency [1]: > 11.4 µM
activity change, negative = inhibition [2]: 13.1%
Potency [3]: 3.16 µM (active)
activity change, negative = inhibition [13]: -3.92%
activity, negative = inhibition [14]: 0.338%
Potency [4]: > 46 µM
Potency [5]: > 46 µM
Potency [6]: inactive
Potency [7]: inactive
Potency [8]: inactive
Potency [9]: 28.2 µM (active)
Potency [10]: 28.2 µM (active)
outcome [12]: inactive

CS(=O)(=O)Nc1cccc(-c2nc(-n3ccnc3)c3ccccc3n2)c1
Potency [1]: > 11.4 µM
activity change, negative = inhibition [2]: -3.92%
activity change, negative = inhibition [13]: 4.67%
activity, negative = inhibition [14]: -7.2%
Potency [4]: > 46 µM
Potency [5]: > 46 µM
Potency [6]: inactive
Potency [9]: 15.8 µM (active)
Potency [10]: 20 µM (active)
Potency [11]: inactive
outcome [12]: inactive

COc1cccc(-c2nc(NCCNC(C)=O)c3ccccc3n2)c1
Potency [1]: > 11.4 µM
activity change, negative = inhibition [2]: -4.33%
Potency [3]: 2.51 µM (active)
activity, negative = inhibition [14]: 3.51%
Potency [4]: > 46 µM
Potency [5]: > 46 µM
Potency [6]: inactive
Potency [7]: inactive
Potency [8]: inactive
Potency [17]: 3.98 µM (active)
Potency [9]: 31.6 µM (active)
Potency [10]: 28.2 µM (active)
Potency [11]: inactive
outcome [12]: inactive

Cc1cnc(CNc2ncncc2-c2ccccc2Cl)cn1
Potency [1]: > 11.4 µM
activity change, negative = inhibition [2]: -2.38%
Potency [3]: 15.8 µM (active)
activity change, negative = inhibition [13]: 13.7%
activity, negative = inhibition [14]: -0.675%
Potency [4]: > 46 µM
Potency [5]: > 46 µM
Potency [6]: inactive
Potency [7]: inactive
Potency [8]: inactive
Potency [9]: inactive
Potency [10]: inactive
Potency [11]: inactive
outcome [12]: inactive

Cc1cnc(CNc2ccnc(-c3cccnc3)n2)cn1
Potency [1]: > 11.4 µM
activity change, negative = inhibition [2]: 16.6%
Potency [3]: 7.94 µM (active)
activity, negative = inhibition [14]: 13.3%
Potency [4]: > 46 µM
Potency [5]: > 46 µM
Potency [6]: inactive
Potency [7]: inactive
activity change, negative = inhibition [18]: 21.5% [at 2.29 µM]
Potency [16]: 5.01 µM (active)
Potency [8]: inactive
Potency [9]: 15.8 µM (active)
Potency [10]: 15.8 µM (active)
Potency [11]: inactive
outcome [12]: inactive

CN(C)C(=O)c1ccc(-c2cc(NCc3cccs3)ncn2)cc1
Potency [1]: > 11.4 µM
activity change, negative = inhibition [2]: -17.2%
activity change, negative = inhibition [13]: 3.58%
activity, negative = inhibition [14]: 5.59%
Potency [4]: > 46 µM
Potency [5]: > 46 µM
Potency [6]: inactive
Potency [9]: 20 µM (active)
Potency [10]: 22.4 µM (active)
Potency [11]: inactive
outcome [12]: inactive
